Pf growth 96h – P. falciparum growth inhibition at 96 hour, primary screen for plastid delayed-death inhibitors | Potency, µM (titrated, usually from 28.7 µM), inactives show at the top dose activity change, negative = inhibition, hits mostly inhibitors | 6.9% of 320,000 active | AID 504834 | P. falciparum luciferase reporter growth, 96 h; active = well fitted inhibition curve with a large enough effect; inconclusive = small, poorly fitted or top-dose-only effect, or another doubt; inactive = no such curve, though single readings can be large or run the other way; also: % is scaled to controls: 0 for no effect and ±100 for the full control effect
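96 h incubation, 37 C, 5% CO2, of luciferase-reporter P. falciparum-infected RBCs (2% hematocrit, 0.05% parasitemia final) with test compounds; endpoint luminescence.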
SARS PLpro yeast – inhibitors of SARS-CoV papain-like protease in yeast. Potency, µM (top dose mostly 32.9 µM), for inactives: at the highest dose activity, positive = growth rescue, hits mostly activators. 0.19% of 330,000 active. S. cerevisiae expressing SARS-CoV PLpro, growth rescue. AID 485353; also: 0% is about no effect; nearly all actives have a fitted effect of over 55% in size
NS1 inh – influenza NS1 inhibition; 0.4% of 270,000 active; Potency, µM (highest dose often 46.1 µM), for the others: top-dose activity, positive = more growth; AID 2326; also: actives are rising curves; nearly all actives have a fitted effect of over 50% in size
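In this qHTS, NS1 from influenza A is expressed in budding yeast, where it slows growth. Cells are switched from glucose to 2% galactose medium (pH 6.0, -URA), treated with compound, and growth recovery is read at OD600.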
Pf growth 48h – inhibits P. falciparum growth in the first generation, 48 h; P. falciparum luciferase growth in erythrocytes, 48 h; Potency, µM (series often up to 28.7 µM), inactives show at the highest dose activity change, negative = inhibition, most hits filed as inhibitors; 5.9% of 310,000 active; AID 504832; active = well fitted inhibition curve with a large enough effect; inconclusive = small, poorly fitted or top-dose-only effect, or another doubt; inactive = no such curve, though single readings can be large or run the other way; also: % is scaled to controls: 0 for no effect and ±100 for the full control effect
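Luciferase-expressing parasites in RBCs, 2% Hct / 0.1% parasitemia final; RPMI 1640 + 0.5% Albumax; 37 C, 5% CO2, one generation; luminescence read-out, lower signal = inhibition.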
Active calls of the source: *; ? = inconclusive; . = no result shown; [ ] = another dose, or the depositor's remark. Most compounds without a hit are left out; they make up all but 10% or so of the library. Unless noted, calls follow the shape of the full dose curve. Potency is read from the fitted curve at half-maximal effect.

SMILES | Pf growth 96h | SARS PLpro yeast | NS1 inh | Pf growth 48h
Cc1ccc(-c2csc(Nc3ccc(C(=O)O)cc3)[n+]2Cc2ccccc2)cc1 | ? | -1% | 2% | ?
COc1ccc(OC)c(S(=O)(=O)Nc2ccc(-c3ccc4nncn4n3)cc2)c1 | ? | -3% | . | 19%
CCCc1c(C(=O)NNc2ccccc2OC)cnn1-c1ccccc1 | 9.3µM* | -1% | 4% | ?
O=C(Nc1ccc(Cl)c(Cl)c1)c1ccc(Cn2c(=O)[nH]c3ccsc3c2=O)cc1 | ? | -1% | -5% | 19%
COC(=O)c1ccc(CNC(=O)CNC(=O)c2sc3ccccc3c2Cl)cc1 | 7% | -4% | . | ?
CN(C)C(CNC(=O)c1cccc(S(=O)(=O)N2CC3(C)CC2CC(C)(C)C3)c1)c1ccco1 (configuration not stated) | 17%[5.75 µM] | 3% | 3% | ?
CC(C)(C)c1ccc(OCc2ccc(C(=O)N/N=C3\CC4CC=CC34)cc2)cc1 (configuration not stated) | -16% | -7% | 12% | 10%
O=[N+]([O-])c1ccccc1Sc1nccn1Cc1ccccc1 | 3.3µM* | 23% | -15% | 7%
Cc1cc2ncn(C(=O)c3ccc4c(c3)OCO4)c2cc1C | 2.9µM* | -4% | -4% | 35%
COc1ccc(C2/C=C\CN(C(=O)Nc3ccccc3)CC(=O)N2Cc2ccc(F)cc2)cc1 (configuration not stated) | 22% | -6% | 2% | ?
Cc1c(C(=O)Nc2ccc3c(c2)OCO3)sc2ncn(CC(=O)N3CC(C)CC(C)C3)c(=O)c12 (configuration not stated) | ? | 0% | 0% | .
COc1ccc(NC(=O)C2CCC(=O)N2S(=O)(=O)c2ccc(C)cc2)cc1Cl (configuration not stated) | -3% | 2% | -3% | 16%
CC(C)(CNC(=O)c1cc([N+](=O)[O-])ccc1N1CCC(Cc2ccccc2)CC1)N1CCOCC1 | ? | -1% | . | 9.3µM*
COc1ccc(C(=O)N=C2SC3CS(=O)(=O)CC3N2c2ccc(N(C)C)cc2)cc1OC (configuration not stated) | 9.3µM* | 0% | 18% | -22%
CCN(C(=O)COC(=O)CCc1c[nH]c2ccccc12)c1c(N)n(Cc2ccccc2)c(=O)[nH]c1=O | 0% | 0% | . | 5%
CCOC(=O)c1sc(NC(=O)CC)nc1C | 20% | -1% | . | -3%
O=C(c1ccccc1F)N1CCN(c2ccc([N+](=O)[O-])c(NCc3cccnc3)c2)CC1 | 10µM* | 1% | -5% | ?
COc1ccc2c(c1OC)C(=O)N1c3ccccc3C(=O)N(c3ccccc3)C21 (configuration not stated) | 10µM* | 0% | -14% | 13µM*
Cn1c(=O)n(CCc2ccccc2)c(=O)c2c1nc1n2CCCN1CCc1ccccc1 | . | 1% | -85% | 9.3µM*
CC(=O)OCCCn1c(C)[n+](C)c2cc(Cl)c(Cl)cc21 | 37% | -1% | -1% | 5.2µM*
CC(Sc1ccccc1)C(=O)N1CCN(S(=O)(=O)c2ccc(Cl)cc2)CC1 (configuration not stated) | -20% | -6% | -8% | -18%
COc1cc2c(cc1OC)C(COc1ccccc1OC)N(C(=O)C(C)(C)C)CC2 (configuration not stated) | -2% | 2% | 3% | 12µM*
Cc1ccc(S(=O)(=O)c2nc(-c3ccccc3)oc2SCC(=O)NCC2CCCO2)cc1 (configuration not stated) | 12µM* | 1% | 14% | 10µM*
CCN1CCN(C(=S)Nc2ccc3nc(N4CCN(C)CC4)cc(C)c3c2)CC1 | 37% | 7% | -13% | ?
O=C(NCc1ccc(F)cc1)c1ccc(Br)o1 | 13% | -2% | 2% | 5%
SMILES | Pf growth 96h | SARS PLpro yeast | NS1 inh | Pf growth 48h
Cc1nc(NC2=NCN(CCCN3CCOCC3)CN2)nc2c(C)cccc12 | -6% | 3% | 4% | 2.3µM*
CNS(=O)(=O)c1cccc(C(=O)OCC(=O)Nc2ccc(OC)cc2[N+](=O)[O-])c1 | 24% | 1% | . | -8%
O=C(NC12CC3CC(CC(C3)C1)C2)N1CCN(c2ccccn2)CC1 | 2% | -1% | -12% | 12µM*
c1ccc(-n2ncc3c(NCc4cccs4)ncnc32)cc1 | 88% | -13% | -9% | 70%
N#CCC(=O)Nc1ccc(C(=O)NCC2(N3CCOCC3)CCCCC2)cc1 | 10µM* | -2% | . | 12µM*
COc1ccc(Cn2nnnc2CN(Cc2cc3cccc(C)c3[nH]c2=O)C2CCCC2)cc1 | 24% | -3% | -43% | 10µM*

Screening results as filed in PubChem BioAssay.
